ChEMBL document CHEMBL3988442, “University of Dundee, Small-Polar-MMV Screening Library” (2021)
For some of these results: Entries with a potency or affinity are not part of this list.

Key:
Set-up in all cases: scale not given: direction of the effect not stated beside the values
[1] = target: Protein translocase subunit SecA (Escherichia coli (strain K12)) (UniProt P10408); experiment: Assay to Identify E. coli SecA ATPase Inhibitors; format: functional; conditions: 30 µM
[2] = target: T1, Ubiquitin-activating enzyme e1, putative (Leishmania donovani (strain BPK282A1)) (UniProt E9BSI1); experiment: Leishmania donovani Ubiquitin Activating Enzyme (LdE1); format: functional; conditions: 30 µM
T1 sequence (whole entry): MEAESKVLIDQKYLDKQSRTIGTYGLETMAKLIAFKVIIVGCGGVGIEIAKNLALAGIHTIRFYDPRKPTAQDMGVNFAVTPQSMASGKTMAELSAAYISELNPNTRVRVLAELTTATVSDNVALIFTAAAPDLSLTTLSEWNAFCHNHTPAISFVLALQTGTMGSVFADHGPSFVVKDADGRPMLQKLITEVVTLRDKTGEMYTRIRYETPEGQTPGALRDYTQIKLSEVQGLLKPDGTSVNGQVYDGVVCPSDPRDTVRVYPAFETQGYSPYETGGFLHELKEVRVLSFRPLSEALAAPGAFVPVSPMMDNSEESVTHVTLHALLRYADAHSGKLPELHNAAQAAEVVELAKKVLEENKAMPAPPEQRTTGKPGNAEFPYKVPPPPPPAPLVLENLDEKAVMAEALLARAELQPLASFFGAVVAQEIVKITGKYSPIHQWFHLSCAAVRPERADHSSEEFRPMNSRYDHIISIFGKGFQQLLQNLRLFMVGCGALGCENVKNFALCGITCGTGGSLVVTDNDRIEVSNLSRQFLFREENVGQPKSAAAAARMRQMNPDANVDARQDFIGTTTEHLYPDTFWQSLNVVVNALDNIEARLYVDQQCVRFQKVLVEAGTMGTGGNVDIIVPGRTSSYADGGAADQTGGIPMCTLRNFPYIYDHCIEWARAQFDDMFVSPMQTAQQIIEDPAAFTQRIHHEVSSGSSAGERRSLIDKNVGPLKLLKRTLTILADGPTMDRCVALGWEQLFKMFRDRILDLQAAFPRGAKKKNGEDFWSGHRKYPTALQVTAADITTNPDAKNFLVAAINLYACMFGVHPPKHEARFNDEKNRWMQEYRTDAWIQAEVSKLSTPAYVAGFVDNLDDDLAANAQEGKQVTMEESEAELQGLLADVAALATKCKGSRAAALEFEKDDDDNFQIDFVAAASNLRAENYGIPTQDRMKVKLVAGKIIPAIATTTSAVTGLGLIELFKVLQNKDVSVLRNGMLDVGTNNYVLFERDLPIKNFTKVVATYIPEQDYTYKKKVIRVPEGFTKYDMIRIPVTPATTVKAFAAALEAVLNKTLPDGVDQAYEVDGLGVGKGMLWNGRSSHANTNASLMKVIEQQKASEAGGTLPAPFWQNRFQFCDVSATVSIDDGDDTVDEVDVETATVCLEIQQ

[3] = target: AMP-activated protein kinase, AMPK (Homo sapiens) (UniProt P54646+O43741+P54619+Q9UGJ0+Q9Y478+Q13131+Q9UGI9); experiment: AMP-dependent Kinase enzyme assay. An in vitro enzyme assay that detects ADP turnover that is directly proportional to AMPK activity. This uses naive AMPK that is activated during the assay with MK-8722; format: functional; conditions: 30 µM
[4] = target: Sialic acid-binding Ig-like lectin 9 (Homo sapiens) (UniProt Q9Y336); experiment: Hs-Siglec9 ALPHAscreen SOP 20170721; conditions: 10 µM
Trypanosoma cruzi = experiment: Trypanosoma cruzi phosphomannomutase and mannose-1-phosphate guanylyltransferase assay; format: functional; conditions: 10 µM
[5] = target: T2, Arginase-2, mitochondrial (Homo sapiens) (UniProt P78540); experiment: in vitro enzyme assay to detect the production of urea directly proportional to the activity of Arginase II; format: functional; conditions: 33.3 µM; note: in the data most compounds retested in dose-response had high values
T2 sequence (whole entry): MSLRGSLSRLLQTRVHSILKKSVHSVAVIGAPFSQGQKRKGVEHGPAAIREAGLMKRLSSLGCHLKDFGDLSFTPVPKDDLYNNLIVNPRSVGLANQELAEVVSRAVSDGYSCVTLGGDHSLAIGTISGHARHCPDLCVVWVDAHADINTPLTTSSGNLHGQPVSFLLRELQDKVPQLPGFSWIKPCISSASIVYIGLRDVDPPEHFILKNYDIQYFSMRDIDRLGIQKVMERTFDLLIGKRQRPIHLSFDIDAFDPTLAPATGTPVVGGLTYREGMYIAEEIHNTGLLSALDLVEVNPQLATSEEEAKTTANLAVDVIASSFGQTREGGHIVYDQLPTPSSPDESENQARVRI

[6] = target: T3, Proteasome subunit beta (Trypanosoma cruzi) (UniProt O96673); experiment: Trypanosoma cruzi proteasome chymotrypsin-like activity (TcProtChymo) assay.; note: in the data most compounds retested in dose-response had high values; format: functional; conditions: 9.37 µM
T3 sequence (whole entry): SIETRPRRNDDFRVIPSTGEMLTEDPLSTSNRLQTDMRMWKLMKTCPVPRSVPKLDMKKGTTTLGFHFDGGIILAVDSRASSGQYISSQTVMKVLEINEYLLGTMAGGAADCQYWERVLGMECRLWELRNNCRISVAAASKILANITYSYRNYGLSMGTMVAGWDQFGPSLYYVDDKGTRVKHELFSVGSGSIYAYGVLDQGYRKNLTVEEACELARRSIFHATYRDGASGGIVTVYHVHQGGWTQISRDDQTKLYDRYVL

Homo sapiens = species: Homo sapiens; experiment: To identify inhibition of the IFN signalling (Jak-Stat) pathway via expression of an eGFP reporter gene under the control of an IFN-stimulated response element (ISRE) containing MxA promoter.; format: functional; conditions: 30 µM
[7] = target: T4, Tyrosyl-tRNA synthetase, putative (Trypanosoma cruzi (strain CL Brener)) (UniProt Q4DSP6); experiment: Trypanosoma cruzi tyrosyl tRNA synthetase (TcYRS) _High Tyrosine SOP; format: functional; conditions: 30 µM; note: in the data most compounds retested in dose-response had high values
T4 sequence (whole entry): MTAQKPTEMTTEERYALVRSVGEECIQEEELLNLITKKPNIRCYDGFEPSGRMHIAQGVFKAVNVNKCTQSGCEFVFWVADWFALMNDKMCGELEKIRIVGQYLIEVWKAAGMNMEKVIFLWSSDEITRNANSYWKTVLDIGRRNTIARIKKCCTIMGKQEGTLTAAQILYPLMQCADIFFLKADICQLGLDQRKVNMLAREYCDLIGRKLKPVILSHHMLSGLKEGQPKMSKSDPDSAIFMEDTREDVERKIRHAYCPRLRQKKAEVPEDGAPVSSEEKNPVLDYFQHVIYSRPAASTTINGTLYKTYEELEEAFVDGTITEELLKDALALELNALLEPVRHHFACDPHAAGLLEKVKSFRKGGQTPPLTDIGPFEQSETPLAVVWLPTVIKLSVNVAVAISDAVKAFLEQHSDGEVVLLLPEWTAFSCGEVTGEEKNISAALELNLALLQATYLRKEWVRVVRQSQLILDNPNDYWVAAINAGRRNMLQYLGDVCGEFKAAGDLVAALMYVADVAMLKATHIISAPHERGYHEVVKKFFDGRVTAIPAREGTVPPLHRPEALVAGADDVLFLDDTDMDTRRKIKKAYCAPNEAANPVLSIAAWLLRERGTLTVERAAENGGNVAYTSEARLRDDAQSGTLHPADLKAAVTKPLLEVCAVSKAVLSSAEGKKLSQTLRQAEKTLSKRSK

[8] = target: T4, Tyrosyl-tRNA synthetase, putative (Trypanosoma cruzi (strain CL Brener)); experiment: Trypanosoma cruzi tyrosyl tRNA synthetase (TcYRS) SOP; format: functional; conditions: 30 µM
[9] = target: Chromo domain-containing protein 1 (Saccharomyces cerevisiae (strain ATCC 204508 / S288c) (Baker's yeast)) (UniProt P32657); experiment: ScCHD-1 Enzyme Inhibition Assay; format: functional; conditions: 30 µM; note: in the data most compounds retested in dose-response had high values
Sequence of Chromo domain-containing protein 1 (Saccharomyces cerevisiae (strain ATCC 204508 / S288c) (Baker's yeast)) (P32657 whole entry, the tested form may be a part): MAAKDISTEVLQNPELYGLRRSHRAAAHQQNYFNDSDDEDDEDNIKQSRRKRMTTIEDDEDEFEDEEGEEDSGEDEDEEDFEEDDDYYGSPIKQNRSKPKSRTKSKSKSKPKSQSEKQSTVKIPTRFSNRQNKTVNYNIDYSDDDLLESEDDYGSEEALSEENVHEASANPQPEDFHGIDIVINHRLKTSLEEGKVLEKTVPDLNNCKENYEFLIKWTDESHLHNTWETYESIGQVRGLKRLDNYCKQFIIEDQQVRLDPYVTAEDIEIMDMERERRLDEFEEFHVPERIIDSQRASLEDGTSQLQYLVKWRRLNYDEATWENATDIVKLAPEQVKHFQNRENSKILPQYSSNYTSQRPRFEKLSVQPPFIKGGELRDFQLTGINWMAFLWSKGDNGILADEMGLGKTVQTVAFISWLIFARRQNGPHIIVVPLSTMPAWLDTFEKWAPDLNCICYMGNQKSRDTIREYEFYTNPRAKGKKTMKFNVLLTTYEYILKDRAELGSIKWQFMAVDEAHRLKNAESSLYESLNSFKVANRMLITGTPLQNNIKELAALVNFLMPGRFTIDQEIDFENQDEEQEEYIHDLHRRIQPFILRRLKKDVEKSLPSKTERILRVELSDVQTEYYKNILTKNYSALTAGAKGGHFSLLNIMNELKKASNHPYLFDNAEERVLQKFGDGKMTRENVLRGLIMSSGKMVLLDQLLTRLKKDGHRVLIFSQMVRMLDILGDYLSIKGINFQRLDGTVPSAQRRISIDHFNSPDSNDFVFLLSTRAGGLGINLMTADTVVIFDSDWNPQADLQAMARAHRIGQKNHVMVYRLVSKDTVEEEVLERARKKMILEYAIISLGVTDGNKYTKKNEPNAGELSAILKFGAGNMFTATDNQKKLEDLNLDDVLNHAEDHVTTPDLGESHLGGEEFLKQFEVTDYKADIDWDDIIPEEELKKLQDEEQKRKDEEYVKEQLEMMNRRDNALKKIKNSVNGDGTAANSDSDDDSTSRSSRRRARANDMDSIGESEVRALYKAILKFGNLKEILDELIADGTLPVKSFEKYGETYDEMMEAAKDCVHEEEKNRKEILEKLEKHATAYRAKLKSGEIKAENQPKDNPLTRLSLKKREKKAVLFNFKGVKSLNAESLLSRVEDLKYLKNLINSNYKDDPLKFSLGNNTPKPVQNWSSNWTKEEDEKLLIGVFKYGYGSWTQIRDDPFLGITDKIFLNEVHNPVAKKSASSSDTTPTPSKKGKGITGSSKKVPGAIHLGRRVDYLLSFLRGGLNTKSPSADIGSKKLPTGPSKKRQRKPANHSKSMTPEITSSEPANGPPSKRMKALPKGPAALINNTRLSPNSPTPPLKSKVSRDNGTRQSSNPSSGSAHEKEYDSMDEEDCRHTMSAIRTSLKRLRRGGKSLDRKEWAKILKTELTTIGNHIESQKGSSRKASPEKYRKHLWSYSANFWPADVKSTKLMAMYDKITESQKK

Sequence of Sialic acid-binding Ig-like lectin 9 (Homo sapiens) (Q9Y336 whole entry): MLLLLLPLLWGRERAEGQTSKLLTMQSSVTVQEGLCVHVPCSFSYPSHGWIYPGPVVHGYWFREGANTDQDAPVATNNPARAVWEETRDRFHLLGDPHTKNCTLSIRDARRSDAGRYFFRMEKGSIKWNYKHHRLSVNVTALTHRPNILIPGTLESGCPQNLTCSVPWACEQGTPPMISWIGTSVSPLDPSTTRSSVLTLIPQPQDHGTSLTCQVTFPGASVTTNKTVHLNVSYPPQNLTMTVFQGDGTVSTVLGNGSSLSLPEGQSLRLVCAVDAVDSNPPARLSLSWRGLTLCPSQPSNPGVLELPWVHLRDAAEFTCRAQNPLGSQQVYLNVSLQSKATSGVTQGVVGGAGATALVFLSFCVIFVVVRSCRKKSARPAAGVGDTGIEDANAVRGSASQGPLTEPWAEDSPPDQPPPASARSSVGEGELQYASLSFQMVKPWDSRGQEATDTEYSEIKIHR
Sequence of Protein translocase subunit SecA (Escherichia coli (strain K12)) (P10408 whole entry): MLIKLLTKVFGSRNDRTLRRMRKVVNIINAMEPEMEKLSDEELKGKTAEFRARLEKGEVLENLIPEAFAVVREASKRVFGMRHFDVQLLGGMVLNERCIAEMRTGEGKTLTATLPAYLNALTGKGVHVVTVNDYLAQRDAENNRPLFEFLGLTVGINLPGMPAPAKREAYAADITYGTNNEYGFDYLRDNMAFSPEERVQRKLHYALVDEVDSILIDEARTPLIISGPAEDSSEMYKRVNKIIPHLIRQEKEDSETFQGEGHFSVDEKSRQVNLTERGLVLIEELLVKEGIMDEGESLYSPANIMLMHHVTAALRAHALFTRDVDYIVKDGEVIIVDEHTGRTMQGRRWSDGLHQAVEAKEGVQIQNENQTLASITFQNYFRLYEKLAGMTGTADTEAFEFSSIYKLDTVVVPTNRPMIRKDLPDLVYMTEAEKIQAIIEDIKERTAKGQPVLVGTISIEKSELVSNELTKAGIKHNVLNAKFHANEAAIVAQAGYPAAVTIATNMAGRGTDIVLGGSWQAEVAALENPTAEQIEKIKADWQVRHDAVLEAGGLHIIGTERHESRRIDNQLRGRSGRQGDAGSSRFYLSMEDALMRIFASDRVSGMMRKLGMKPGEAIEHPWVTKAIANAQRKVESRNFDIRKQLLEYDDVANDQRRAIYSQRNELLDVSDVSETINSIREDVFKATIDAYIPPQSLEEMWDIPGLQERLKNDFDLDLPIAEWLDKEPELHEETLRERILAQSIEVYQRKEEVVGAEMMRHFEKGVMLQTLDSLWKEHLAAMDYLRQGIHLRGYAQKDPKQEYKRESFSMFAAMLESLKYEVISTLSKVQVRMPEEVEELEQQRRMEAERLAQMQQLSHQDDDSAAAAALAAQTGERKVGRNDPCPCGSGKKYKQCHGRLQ

| Structure (SMILES) | Percent Effect [1] | Percent Effect [2] | Percent Effect [3] | Percent Effect [4] | Percent Effect (Trypanosoma cruzi) | Percent Effect [5] | Percent Effect [6] | Percent Effect (Homo sapiens) | Percent Effect [7] | Percent Effect [8] | Percent Effect [9] |
| --- | --- | --- | --- | --- | --- | --- | --- | --- | --- | --- | --- |
| Cc1cnc(C(=O)N2CCCN(Cc3csc(C)n3)CC2)cn1 | -5.93% | 13.7% | -7.71% | 11.9% | 6.75% | 2% | 18.8% | -1.38% | 5.21% | 8.64% | -12.5% |
| CCc1nccn1C1CCCN(C(=O)c2ccc3c(c2)OCO3)C1 (configuration not stated) | -3.94% | -2.6% | 8.35% | -3.25% | -3.93% | -3.2% | 1.01% | 25.9% | -1.94% | -4.88% | -7.3% |
| CN(C)c1cc(CNC(=O)c2cn(-c3ccc(F)cc3)nn2)ccn1 | -5.01% | 10.4% | 1.52% | 2.16% | 0.686% | 3.58% | 14.2% | 11.3% | 7.62% | 21.2% | -6.24% |
| OCCOCCN1CCCC1c1nc2cc(F)ccc2[nH]1 (configuration not stated) | 7.36% | 21.9% | -1.73% | -1.07% | -13.1% | -2.4% | 14.3% | 9.67% | 11.5% | 18.5% | -1.92% |
| Cc1cnn(CC2CN(Cc3nc(N)c4ccccc4n3)CCO2)c1 (configuration not stated) | -2.67% | 13% | -1.66% | -10% | -5.78% | -1.47% | 19.3% | 10.5% | 4.76% | 11.8% | -20.4% |
| Cc1nc(CN(C)C2CCN(Cc3ccc4c(c3)OCCO4)C2)no1 (configuration not stated) | -7.11% | 13% | -0.861% | -3.18% | 5.39% | 1.9% | 2.83% | -7.46% | 5.71% | 11.8% | -17.4% |
| CC(C)c1nn(C)c(N2CCOCC2)c1CNC(C)c1cccs1 (configuration not stated) | -3.9% | -13.2% | -6.19% | -4.57% | -2.71% | -1.08% | 1.44% | -28.8% | 11.3% | 18.5% | -4.62% |
| COCCOc1ccc(NC(=O)C2CCCN(C(N)=O)C2)cn1 (configuration not stated) | -4.58% | 7.59% | 0.0742% | 4.56% | -6.33% | 1.52% | 5.82% | 22.6% | -0.493% | -1.27% | -5.42% |
| Cc1cccc(C(=O)NCc2ccnc(N(C)C)c2)n1 | 1.73% | -5.2% | 2.32% | 6.58% | -3.04% | 2.32% | 3.15% | 15.9% | 0% | -37.6% | 8% |
| COc1ncccc1C(=O)N1CC[C@H]2C[C@@H](C)O[C@@H]2C1 | -0.702% | 17.3% | 0.286% | -4.21% | -0.589% | -6.51% | 15.5% | -1.15% | 3.17% | 10.3% | -9.15% |
| CSc1ccc(C(CNC(=O)C2CC2)N2CCc3sccc3C2)cc1 (configuration not stated) | -3.4% | 5.26% | 1.69% | -0.599% | 0.876% | -2.37% | 16% | 9.34% | 8.51% | 15.6% | 4.76% |
| CCCc1n[nH]c(C2CN(C(=O)c3cc(F)ccc3OC)CCO2)n1 (configuration not stated) | -5.9% | 7.89% | -0.379% | 3.53% | 2.33% | -2.52% | 3.3% | -17.2% | 6.4% | 11.1% | -4.7% |
| c1cncc(COCc2nnc3n2CCN(Cc2ccoc2)C3)c1 | -1.23% | 18.2% | 3.03% | 9.78% | 5.21% | -8.28% | 21% | 8.47% | 6.45% | 16.1% | 0.555% |
| O=C(c1cnoc1)N1CCC[C@]2(C[C@@H](OCc3ccccn3)CO2)C1 | -1.86% | 21.9% | -6.83% | 23.6% | 5.56% | -1.6% | 12.8% | 1.81% | 6.25% | 8.64% | -6.46% |
| CC(C)c1nc(C2CCCN(C(=O)CCCn3cncn3)C2)no1 (configuration not stated) | -4.23% | 21.6% | -6.76% | 9.76% | 2.36% | -10.4% | 12.1% | -60.1% | 8.37% | 16.1% | -12.8% |
| CN(C)C(=O)CN1CCCCC1c1nc(N)ncc1-c1ccccc1 (configuration not stated) | -1.46% | 2.67% | 10.4% | 1.52% | -2.95% | 2.1% | 2.56% | -0.722% | 4.25% | 6.41% | -5.48% |
| COCCN1CCC(CN(CC2CCCO2)C(=O)COC)CC1 (configuration not stated) | -4.47% | 15.3% | -11% | 28.6% | 7.09% | 4.86% | 5.79% | -0.94% | 3.16% | 15.4% | -9.34% |
